Laboratory results as given in publication PMC7862700, “An all-to-all approach to the identification of sequence-specific readers for epigenetic DNA modifications on cytosine”.

Legend:
Assay in all cases: DAPPL (digital affinity profiling via proximity ligation, sequencing); 10 mM Tris-HCl pH 7.5, 50 mM NaCl, 1 mM DTT, 4% glycerol, room temperature, 30 min; GST-TFs on glutathione beads, 16-mer random dsDNA library, 0.1% formaldehyde crosslink after washing; high values mean tight binding
FEV = biological target: T1, FEV (Homo sapiens, UniProt Q99581 1-238); conditions: protein: recombinant; tags: N-terminal GST; dsDNA, one strand shown
T1 sequence: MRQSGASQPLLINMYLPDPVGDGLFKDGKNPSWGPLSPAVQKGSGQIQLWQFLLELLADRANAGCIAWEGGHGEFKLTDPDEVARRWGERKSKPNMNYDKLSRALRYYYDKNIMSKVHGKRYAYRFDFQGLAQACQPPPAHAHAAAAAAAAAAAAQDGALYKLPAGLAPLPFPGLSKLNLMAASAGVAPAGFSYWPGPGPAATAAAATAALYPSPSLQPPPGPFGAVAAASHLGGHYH
Summary of the method: (§1)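 GST fusions of human transcription factors were expressed in yeast and captured with glutathione beads. Once given DNA barcodes and pooled alongside a tag-only sample, they were incubated for 30 min at room temperature with 200 nmole of a random double-stranded 16-mer DNA library in Tris/NaCl/DTT/glycerol buffer, then washed, crosslinked (0.1% formaldehyde), proximity-ligated, PCR-amplified and sequenced on an Illumina NextSeq500. The binding signal of each hexamer is its read frequency for a factor divided by its frequency for the tag-only sample.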

ETV5 = ETV5 (Homo sapiens, UniProt P41161 1-510); conditions: protein: recombinant; tags: N-terminal GST; dsDNA, one strand shown
Summary of the method: as §1

HSF1 = HSF1 (Homo sapiens, UniProt Q00613 1-529); conditions: protein: recombinant; tags: N-terminal GST; chain copies: 3; dsDNA, one strand shown
Summary of the method: as §1

SPIC = biological target: T2, SPIC (Homo sapiens, UniProt Q8N5J4 1-248); conditions: protein: recombinant; tags: N-terminal GST; dsDNA, one strand shown
T2 sequence: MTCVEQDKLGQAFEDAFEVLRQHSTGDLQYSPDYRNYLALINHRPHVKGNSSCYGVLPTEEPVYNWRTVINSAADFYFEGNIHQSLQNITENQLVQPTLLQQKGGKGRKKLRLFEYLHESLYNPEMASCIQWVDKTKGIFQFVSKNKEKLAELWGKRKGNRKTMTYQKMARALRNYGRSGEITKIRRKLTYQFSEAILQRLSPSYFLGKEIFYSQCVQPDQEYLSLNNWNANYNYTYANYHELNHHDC
Summary of the method: as §1

ELF4 = ELF4 (Homo sapiens, UniProt Q99607 1-663); conditions: protein: recombinant; tags: N-terminal GST; dsDNA, one strand shown
Summary of the method: as §1

ELK4 = biological target: T3, ELK4 (Homo sapiens, UniProt P28324-2 1-405); conditions: protein: recombinant; tags: N-terminal GST; dsDNA, one strand shown
T3 sequence: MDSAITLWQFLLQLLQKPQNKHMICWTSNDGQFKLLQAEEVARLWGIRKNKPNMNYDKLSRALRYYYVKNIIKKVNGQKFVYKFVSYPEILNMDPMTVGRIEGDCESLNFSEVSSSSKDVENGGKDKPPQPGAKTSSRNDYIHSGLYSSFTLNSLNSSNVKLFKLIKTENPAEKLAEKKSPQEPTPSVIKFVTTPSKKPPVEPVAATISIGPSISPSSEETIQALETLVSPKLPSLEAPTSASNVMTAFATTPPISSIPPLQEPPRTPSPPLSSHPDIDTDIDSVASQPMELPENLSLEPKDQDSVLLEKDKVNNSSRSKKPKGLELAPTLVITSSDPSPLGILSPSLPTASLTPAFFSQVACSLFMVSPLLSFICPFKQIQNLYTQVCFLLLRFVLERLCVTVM
Summary of the method: as §1

ETV2 = biological target: T4, ETV2 (Homo sapiens, UniProt O00321 1-342); conditions: protein: recombinant; tags: N-terminal GST; dsDNA, one strand shown
T4 sequence: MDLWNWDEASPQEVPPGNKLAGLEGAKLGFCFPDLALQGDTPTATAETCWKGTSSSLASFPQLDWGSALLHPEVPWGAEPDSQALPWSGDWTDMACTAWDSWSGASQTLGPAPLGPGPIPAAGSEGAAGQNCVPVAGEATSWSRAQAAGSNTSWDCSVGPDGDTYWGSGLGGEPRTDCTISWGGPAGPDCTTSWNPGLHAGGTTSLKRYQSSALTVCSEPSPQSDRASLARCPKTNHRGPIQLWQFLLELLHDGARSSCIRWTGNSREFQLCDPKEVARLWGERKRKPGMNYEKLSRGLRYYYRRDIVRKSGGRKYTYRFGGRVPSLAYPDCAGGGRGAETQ
Summary of the method: as §1

ELF3 = biological target: T5, ELF3 (Homo sapiens, UniProt P78545 1-371); conditions: protein: recombinant; tags: N-terminal GST; dsDNA, one strand shown
T5 sequence: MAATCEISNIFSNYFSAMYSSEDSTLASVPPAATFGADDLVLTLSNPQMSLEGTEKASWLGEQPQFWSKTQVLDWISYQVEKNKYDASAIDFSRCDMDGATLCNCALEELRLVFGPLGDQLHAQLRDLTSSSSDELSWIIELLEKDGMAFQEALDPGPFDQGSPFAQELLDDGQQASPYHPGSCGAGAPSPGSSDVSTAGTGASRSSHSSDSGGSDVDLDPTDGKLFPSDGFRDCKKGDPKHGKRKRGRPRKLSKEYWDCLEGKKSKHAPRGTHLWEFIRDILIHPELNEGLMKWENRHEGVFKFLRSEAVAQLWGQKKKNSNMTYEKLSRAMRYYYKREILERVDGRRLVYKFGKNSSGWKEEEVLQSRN
Summary of the method: as §1

CRX = CRX (Homo sapiens, UniProt O43186 1-299); conditions: protein: recombinant; tags: N-terminal GST; dsDNA, one strand shown
Summary of the method: as §1

CRX, sequence (O43186 whole entry): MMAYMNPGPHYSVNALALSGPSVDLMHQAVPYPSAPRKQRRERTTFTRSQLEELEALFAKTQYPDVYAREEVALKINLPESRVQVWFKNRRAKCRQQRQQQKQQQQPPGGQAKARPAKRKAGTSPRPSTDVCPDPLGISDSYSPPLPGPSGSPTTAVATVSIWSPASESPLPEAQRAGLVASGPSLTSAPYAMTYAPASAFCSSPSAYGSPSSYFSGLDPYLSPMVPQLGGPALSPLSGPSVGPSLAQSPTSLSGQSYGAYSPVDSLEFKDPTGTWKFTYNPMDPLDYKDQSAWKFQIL
ELF4, sequence (Q99607 whole entry): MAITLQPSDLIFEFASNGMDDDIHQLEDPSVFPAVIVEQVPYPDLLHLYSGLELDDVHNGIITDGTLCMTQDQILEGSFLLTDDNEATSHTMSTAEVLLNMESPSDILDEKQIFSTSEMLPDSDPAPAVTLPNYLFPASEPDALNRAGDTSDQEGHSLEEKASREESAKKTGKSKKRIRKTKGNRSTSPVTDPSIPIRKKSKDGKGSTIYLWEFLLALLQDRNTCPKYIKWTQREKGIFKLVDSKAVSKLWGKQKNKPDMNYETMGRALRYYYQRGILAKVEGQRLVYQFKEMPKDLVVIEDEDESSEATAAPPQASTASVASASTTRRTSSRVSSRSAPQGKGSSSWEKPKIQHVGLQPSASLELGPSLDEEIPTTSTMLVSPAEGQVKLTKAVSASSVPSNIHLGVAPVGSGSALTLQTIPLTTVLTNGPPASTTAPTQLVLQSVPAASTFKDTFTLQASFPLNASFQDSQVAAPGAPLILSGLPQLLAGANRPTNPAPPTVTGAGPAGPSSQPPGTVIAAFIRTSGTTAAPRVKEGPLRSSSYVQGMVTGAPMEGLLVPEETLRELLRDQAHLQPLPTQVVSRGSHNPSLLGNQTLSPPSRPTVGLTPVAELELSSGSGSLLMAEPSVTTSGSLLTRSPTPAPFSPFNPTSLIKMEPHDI
ETV5, sequence (P41161 whole entry): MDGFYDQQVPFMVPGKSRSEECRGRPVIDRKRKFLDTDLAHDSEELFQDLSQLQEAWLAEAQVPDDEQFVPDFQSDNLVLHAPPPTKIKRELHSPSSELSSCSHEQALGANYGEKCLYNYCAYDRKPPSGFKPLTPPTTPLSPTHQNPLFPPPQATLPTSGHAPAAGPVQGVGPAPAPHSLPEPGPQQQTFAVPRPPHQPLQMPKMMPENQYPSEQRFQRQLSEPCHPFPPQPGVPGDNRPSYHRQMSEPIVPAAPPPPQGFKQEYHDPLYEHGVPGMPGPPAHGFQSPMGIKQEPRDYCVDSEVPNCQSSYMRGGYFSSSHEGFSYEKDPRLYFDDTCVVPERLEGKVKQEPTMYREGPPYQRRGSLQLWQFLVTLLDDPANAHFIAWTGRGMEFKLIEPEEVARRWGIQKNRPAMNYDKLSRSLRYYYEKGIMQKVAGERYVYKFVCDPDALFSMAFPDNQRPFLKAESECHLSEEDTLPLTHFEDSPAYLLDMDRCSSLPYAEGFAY
HSF1, sequence (Q00613 whole entry): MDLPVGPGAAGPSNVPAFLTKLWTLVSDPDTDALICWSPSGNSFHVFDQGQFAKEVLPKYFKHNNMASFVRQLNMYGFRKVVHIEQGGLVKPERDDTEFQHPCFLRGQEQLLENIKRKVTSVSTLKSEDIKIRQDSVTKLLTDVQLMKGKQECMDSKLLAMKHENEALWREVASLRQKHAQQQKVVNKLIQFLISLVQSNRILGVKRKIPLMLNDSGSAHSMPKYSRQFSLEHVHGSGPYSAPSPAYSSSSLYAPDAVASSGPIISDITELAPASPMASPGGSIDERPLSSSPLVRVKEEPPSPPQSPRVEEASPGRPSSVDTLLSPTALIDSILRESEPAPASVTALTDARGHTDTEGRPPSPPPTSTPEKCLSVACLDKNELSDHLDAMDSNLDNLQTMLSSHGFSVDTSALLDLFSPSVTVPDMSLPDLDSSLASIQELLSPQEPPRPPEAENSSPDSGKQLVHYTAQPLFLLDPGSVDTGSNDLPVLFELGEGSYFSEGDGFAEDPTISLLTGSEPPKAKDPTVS

## TCGATT
FEV
  binding signal: 1.02 fold enrichment (6-mer frequency, TF over GST control)
ETV5
  binding signal: 1.12 fold enrichment (6-mer frequency, TF over GST control)
HSF1
  binding signal: 1.48 fold enrichment (6-mer frequency, TF over GST control)
SPIC
  binding signal: 1.2 fold enrichment (6-mer frequency, TF over GST control)
ELF4
  binding signal: 1.19 fold enrichment (6-mer frequency, TF over GST control)
ELK4
  binding signal: 1.14 fold enrichment (6-mer frequency, TF over GST control)
ETV2
  binding signal: 1.04 fold enrichment (6-mer frequency, TF over GST control)
ELF3
  binding signal: 1.1 fold enrichment (6-mer frequency, TF over GST control)
CRX
  binding signal: 1.37 fold enrichment (6-mer frequency, TF over GST control)
